Several values for one entry are separate records, joined by “and”; a condition that tells them apart may be missing. Equal entries are not always repeated. The source holds several records for some structures; these can differ, active in one and inactive in another. Activity calls are given as the source filed them. Rule for the calls: active = hit-call score of the fitted dose curve at least 0.9, where 1 is the maximum; inactive = score below 0.9.

Read-out in the assay: Interleukin-1 alpha (IL1a), IL1A (gene 3552)
The experiment in a line: BSK_IMphg_IL1a: BioMAP Diversity Plus: IMphg Assay for Interleukin-1 alpha (IL1a) Biomarker Activity (AID 2284290). The following applies: primary human endothelial cells with macrophages. How it is done: BSK_IMphg is a cell-based, multiplexed-readout assay that uses venular endothelial cells and macrophages, a human vascular primary cell, with measurements taken at 24 hours after chemical dosing in a microplate: 96-well plate.BSK_IMphg_IL1a is an assay component measured in the BSK_IMphg assay. It measures IL-1a antibody related to regulation of gene expression using ELISA technology.Data from the assay component BSK_IMphg_IL1a was analyzed at the endpoint, BSK_IMphg_IL1a, in the positive analysis fitting direction relative to DMSO as the negative control and baseline of activity. Using a type of binding reporter, gain or loss-of-signal activity can be used to understand protein changes. To generalize the intended target to other relatable targets, this assay endpoint is annotated to the 'cytokine' intended target family, where the subfamily is 'interleukins'.
The levels of cell surface (or secreted, indicated by the prefix "s") biomarker endpoints were measured by ELISA. Overt cytotoxicity to cells in confluent adherent cultures (all systems other than the BT system) was assessed by measuring total protein levels using sulforhodamine B (SRB) staining in parallel cultures at the time of biomarker measurements, indicated as SRB endpoints. For proliferation assays for adherent cell types, individual cell types are cultured at sub-confluence and relative cell numbers quantified by SRB staining at time points optimized for each system (48 h: 3C and CASM3C systems; 72 h: BT and HDF3CGF systems; 96 h: SAg system). SRB was performed by staining cells with 0.1% SRB after fixation with 10% TCA and reading wells at 560 nm.Viability and proliferation of PBMC (T cells) was quantified by Alamar Blue reduction for the SAg and BT systems. For PBMC viability (referred to as PBMC Cytotoxicity within the assay endpoint names), cells were plated (75,000/well in a 96-well plate) and then chemical samples added for 1 h before addition of activators, SEB and TSST-1 (20 ng/mL final concentration each). Cells were incubated for 90 h. Then, Alamar Blue (20 uL/well) (Invitrogen, Cat DAL1100) was added for 6 h, and the plates were read with a fluorescence microplate reader at 546/580 nm (excitation/emission). For PBMC proliferation, cells were plated and activated as above but incubated for only 16 h prior to addition of Alamar Blue. Plates were read after 6 h.
In the case of `O=C(F)C1(F)C(F)(F)C(F)(F)C(F)(F)C(F)(F)C1(F)F`, the result was inactive. Same read-out and setting: then `C=CC(=O)OCCC(F)(F)C(F)(F)C(F)(F)C(F)(F)F`, with “inactive”.

By AC50 is commonly meant the concentration giving half of the maximal activity seen. With `OCCCC(F)(F)C(F)(F)C(F)(F)C(F)(F)C(F)(F)C(F)(F)C(F)(F)C(F)(F)F`, the half-maximal activity concentration (AC50) is 47.7 µM (active) and 51 µM (active). `CN(C(=O)C(F)(F)C(F)(F)C(F)(F)F)[Si](C)(C)C`: the result was inactive. With `NCC(F)(F)C(F)(F)C(F)(F)C(F)(F)C(F)(F)C(F)(F)C(F)(F)C(F)(F)F`, the result was inactive. Consider `C=CC(=O)OCC(F)(F)C(F)(F)C(F)(F)COC(=O)C=C`, for which the half-maximal activity concentration (AC50) is 45 µM (active) and the outcome was inactive. Regarding `FC(F)(F)C(F)(F)C(F)(F)CC1CO1` (stereo not given), the outcome was inactive. As to `NC(=O)C(F)(F)C(F)(F)C(F)(F)C(F)(F)C(N)=O`, the result was inactive.

Regarding `O=C(O)C(F)(F)C(F)(F)C(F)(F)C(F)(F)C(F)(F)C(F)(F)C(F)F`, the outcome was inactive.

As to `C=CC(=O)OCC(F)(F)C(F)(F)C(F)(F)C(F)(F)C(F)(F)C(F)(F)C(F)(F)C(F)F`, the result was inactive. Regarding `OCC(F)(F)C(F)(F)C(F)(F)C(F)(F)C(F)(F)C(F)(F)C(F)(F)C(F)(F)CO`, the AC50 was 47.6 µM (active) and 50.3 µM (active). As to `CO[Si](C)(CCC(F)(F)C(F)(F)C(F)(F)C(F)(F)C(F)(F)C(F)(F)F)OC`, the outcome was inactive. For the compound `NC(=O)C(F)(F)C(F)(F)C(F)(F)C(F)F`, the result was inactive. For the compound `O=S(=O)(OCC(F)(F)F)C(F)(F)C(F)(F)C(F)(F)C(F)(F)F`, the result was inactive. On to `C[Si](Cl)(Cl)CCC(F)(F)C(F)(F)C(F)(F)C(F)(F)C(F)(F)C(F)(F)F`, for which the result was inactive.

Regarding `O=C(Cl)C(F)(F)C(F)(F)C(F)(F)C(F)(F)C(F)(F)C(F)(F)C(F)(F)F`, the result was inactive. Take `C=C(C)C(=O)OCC(F)(F)C(F)(F)C(F)(F)C(F)F`: the outcome was inactive. The same measure, in the same setting: then `O=S(=O)(O)CCC(F)(F)C(F)(F)C(F)(F)C(F)(F)F`, with “inactive”; and `O=S(=O)(Cl)C(F)(F)C(F)(F)C(F)(F)C(F)(F)C(F)(F)C(F)(F)C(F)(F)C(F)(F)F`, with “inactive”.

Regarding `O=C(Cl)C(F)(F)C(F)(F)C(F)(F)C(F)(F)C(F)(F)C(F)(F)F`, the outcome was inactive.

Take `NCC(F)(F)C(F)(F)C(F)(F)C(F)(F)C(F)(F)C(F)(F)F`: the outcome was inactive.

Regarding `OC(O)C(F)(F)C(F)(F)F`, the result was inactive. Regarding `O=C(O)CCC(F)(F)C(F)(F)C(F)(F)F`, the outcome was inactive. As to `OCC(O)CC(F)(F)C(F)(F)C(F)(F)C(F)(F)F` (stereo not given), the outcome was inactive. Same read-out and setting: then `O=C(O)C(F)(F)OC(F)(F)C(F)(F)OC(F)(F)C(F)(F)OC(F)(F)F`, with “inactive”; and `O=C(O)C(F)(F)C(F)(F)C(F)(F)C(=O)O`, with “inactive”; and `O=S(=O)(O)CCC(F)(F)C(F)(F)C(F)(F)C(F)(F)C(F)(F)C(F)(F)C(F)(F)C(F)(F)F`, with “inactive”. On to `FC(F)(F)C(F)(F)C(F)(F)C(F)(F)C(F)(F)C(F)(F)CC[Si](Cl)(Cl)Cl`, for which the outcome was inactive.

As for `NC(=O)C(F)(F)C(F)(F)C(F)(F)F`, the outcome was inactive. Same read-out and setting: then `COC(F)(C(F)F)C(F)(F)F` (stereo not given), with “inactive”; and `NC(=O)C(F)(F)C(F)(F)C(F)(F)C(F)(F)C(F)(F)C(F)(F)C(F)(F)F`, with “inactive”; and `CCN(CCO)S(=O)(=O)C(F)(F)C(F)(F)C(F)(F)C(F)(F)C(F)(F)C(F)(F)C(F)(F)C(F)(F)F`, with “inactive”. Take `NS(=O)(=O)C(F)(F)C(F)(F)C(F)(F)C(F)(F)C(F)(F)C(F)(F)F`: the result was inactive and the AC50 was 6.98 µM (active).

For the compound `NC(O)(C(F)(F)F)C(F)(F)F`, the result was inactive.

As to `OCC(O)CC(F)(F)C(F)(F)C(F)(F)C(F)(F)C(F)(F)C(F)(F)C(F)(F)C(F)(F)F` (stereo not given), the outcome was inactive.

`OCCCCC(F)(F)C(F)(F)C(F)(F)C(F)(F)F`: the outcome was inactive. On the same count and under the same terms, under `O=C(O)CCC(F)(F)C(F)(F)C(F)(F)C(F)(F)C(F)(F)C(F)(F)C(F)(F)F` stands “inactive”. Regarding `FC(F)(F)C(F)(F)C(F)(F)C(F)(F)C(F)(F)C(F)(F)C(F)(F)CCI`, the result was inactive.
